Source: PubChem BioAssay
The source made the active and inactive calls.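 The calls were made as follows: active = inhibition at or above 50% at 10 µM; inactive = inhibition below 50%.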

Assay: blockers of RIG-like receptor reporter activation – cell-based, Sendai virus stimulus, luciferase, 10K MLSCN set, TLR/RLR signaling modifier project, primary screen (AID 602276);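 also: firefly luciferase from ISG56 promoter only with Renilla not read in this screen; 0% = Sendai virus plus DMSO and 100% = medium plus DMSO without virus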
Details: HEK293 RL24 IRF3 luciferase reporter, at 10 µM, hits give high values

inhibition, inactive:
COC(=O)c1ccccc1NC(=O)CC(NCc1ccccc1)C(=O)O (stereo not given) -10.8%, CCOC(=O)N1CCN(C(=O)c2ccc(CS(=O)(=O)c3c(Cl)cccc3Cl)o2)CC1 -2.6%, O=C(Cc1ccccc1)Nc1ccc(CN2CCOCC2)cc1 -34%, COc1ccc(N(CC(=O)O)S(=O)(=O)c2ccc(OC)c(OC)c2)cc1 15.4%, Cc1ccc(C)c(C(=O)CC2(O)C(=O)N(C)c3ccccc32)c1 (stereo not given) 2.91%, CCC1CCCN1Cn1cnc2c([nH]c3ccc(OC)cc32)c1=O (stereo not given) 11.1%, CC1Cc2nc(SCC(=O)Nc3ccc4c(c3)OCO4)n(-c3ccc(F)cc3)c(=O)c2S1 (stereo not given) -0.186%, CCCn1c(C)nc2c(c1=O)c1nc3ccccc3nc1n2CCc1ccccc1 3.36%, CCOC(=O)C(CCc1nnc(N)s1)C(=O)OCC 16.5%, CCOC(=O)c1c(N)sc(C(=O)N2CCOCC2)c1C 16.8%, Cc1oc(-c2cccc(Cl)c2)nc1CN1CCC(C(=O)N2CCN(c3ccccc3F)CC2)CC1 -0.341%, COc1ccc(NC(=O)CN2CCN(S(=O)(=O)c3ccc(Cl)cc3)CC2)cc1 11.8%, O=C(CS(=O)(=O)c1cn(Cc2ccc(Cl)cc2)c2ccccc12)N1CCCC1 15.4%, O=C(OCc1cc2ccccc2[nH]c1=O)c1ccco1 4.98%, CC1CCCCC1NC(=O)c1nn(C)c(=O)c2ccccc12 (stereo not given) -1.74%, COc1ccccc1Oc1ccc(S(=O)(=O)N2CCOCC2)cc1S(=O)(=O)N1CCOCC1 10%, CCOC(=O)N1CCN(C(=O)CSc2ncnc3ccccc23)CC1 1.11%, COC(=O)Nc1nnc(CCc2ccccc2)s1 12.3%, O=C(c1ccco1)N1CCN(CCCCN2C(=O)c3ccccc3C2=O)CC1 15.1%, Fc1ccccc1Cn1nnc2c(-n3ccnc3)ncnc21 -9.4%, N/C(=N/O)c1nc(N2CCCC2)nc(N(c2ccccc2)c2ccccc2)n1 13.2%, Cc1ccc(NC(=O)C2CCCN(S(=O)(=O)c3cnc[nH]3)C2)c(Br)c1 (stereo not given) 3.4%, Cc1ccn2cc(CCNC(=O)CC(C)(C)C)nc2c1 3.87%, O=C1c2cccnc2C(=O)N1c1cccc(-c2nc3ccccc3o2)c1 13.3%, CSc1nc2c(c(=O)n1C)SC(C)C2 (stereo not given) 4.05%, O=C(Nc1cccc2ccccc12)N1CCN(c2ccccc2)CC1 8.28%, Cc1nnc(SCC(=O)NCCN2C(=O)CSC2=O)s1 9.12%, CN(C(=O)COc1cc(=O)n(C)c2ccccc12)c1ccc(Br)cc1 6.78%, CCOC(=O)c1c(C)oc2c1c(C(c1ccncc1)N1CCOCC1)c(O)c1ccccc12 (stereo not given) -6.32%, CCOC(=O)CNC(=O)CSc1nc(N)cc(N)n1 1.91%, CC(C)(CSc1nncn1N)NS(=O)(=O)c1ccc(Cl)cc1 -0.22%, O=C(CCNS(=O)(=O)c1cccs1)Nc1ccccc1F 6.58%, CC(C)(C)c1nnc(NC(=O)C2CCN(c3ncccn3)CC2)s1 5.09%, COc1cc(Cl)c(C)cc1NC(=O)COC(=O)c1cnc(C)cn1 -3.59%, O=C(CN1CCN(Cc2ccc3c(c2)OCO3)CC1)Nc1ccc2c(c1)OCCO2 0.946%, CCC(C)NC(=O)C1(C)CCC(=O)N1CCc1ccc(OC)c(OC)c1 (stereo not given) 5.13%, COC(=O)Cc1c(C)c2ccc(OCC(=O)N3CCOCC3)cc2oc1=O 17.8%, CC1=C(C(=O)Nc2ccccc2C)C2(CCCC2)C(C(N)=O)C(=O)N1 (stereo not given) 13.6%, O=C(O)C1CC=CCC1C(=O)Nc1ccc(S(=O)(=O)N2CCCc3ccccc32)cc1 (stereo not given) 46%, CCCC(=O)Nc1ccccc1-c1nnn(CC(=O)Nc2ccc(OC)cc2)n1 14.1%
